Compound activity from PubChem BioAssay.
Hits are enriched below; roughly 5.8% of the tested compounds scored in any of these assays.
12-LOX inh = ALOX12 (human) lipoxygenase inhibition | P18054 | hit rate 1.1% among 580,000 | Potency, µM (titrated, usually from 108 µM), hits mostly inhibitors | purified 12hLO, xylenol orange hydroperoxide absorbance
Target sequence (P18054 whole entry, looked up): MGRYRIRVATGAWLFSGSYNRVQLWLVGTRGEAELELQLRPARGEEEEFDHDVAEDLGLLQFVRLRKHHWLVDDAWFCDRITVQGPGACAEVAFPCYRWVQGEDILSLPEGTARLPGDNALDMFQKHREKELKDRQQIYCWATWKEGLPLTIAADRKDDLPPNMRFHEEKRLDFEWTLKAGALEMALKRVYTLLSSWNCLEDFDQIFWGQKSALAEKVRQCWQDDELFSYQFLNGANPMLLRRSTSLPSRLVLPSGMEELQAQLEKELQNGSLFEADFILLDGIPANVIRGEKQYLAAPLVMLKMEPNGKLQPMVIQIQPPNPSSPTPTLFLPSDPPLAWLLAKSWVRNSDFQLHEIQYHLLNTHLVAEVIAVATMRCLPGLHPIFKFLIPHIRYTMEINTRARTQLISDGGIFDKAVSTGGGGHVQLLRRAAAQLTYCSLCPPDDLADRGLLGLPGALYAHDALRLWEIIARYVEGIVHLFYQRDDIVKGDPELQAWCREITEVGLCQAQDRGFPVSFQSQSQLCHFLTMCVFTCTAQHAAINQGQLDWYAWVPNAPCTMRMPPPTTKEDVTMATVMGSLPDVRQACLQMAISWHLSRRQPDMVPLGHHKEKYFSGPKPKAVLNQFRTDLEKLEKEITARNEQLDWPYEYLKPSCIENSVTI
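Hydroperoxide product was detected by ferrous iron/xylenol orange as the 573 to 405 nm absorbance ratio. Arachidonic acid at 40 uM (final) was turned over for 30 min at room temperature by 150 nM human 12hLO, pH 7.0 Hepes buffer, after 15 min compound preincubation.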
PINK1 expr mod = modulators of PINK1 expression; hit rate 0.2% among 410,000; Potency, µM (top dose mostly 76.6 µM), most hits filed as activators; PINK1 immunofluorescence, high-content cytometry, 24 h; active means well fitted activation curve with a large enough effect; inconclusive means small, poorly fitted or top-dose-only effect; cell line not stated here; further: nearly all actives have a fitted effect of over 65% in size
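Readout is PINK1 immunofluorescence, quantified alongside mitochondrial, cell and nuclear markers by laser-scanning microplate cytometry. Cells from a stable line were exposed to compound titrations (5 concentrations) for 24 hours, with CCCP controls.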
MCF10A rereplic = DNA re-replication induction in MCF 10a cells | hit rate 2.9% among 350,000 | MCF 10A DNA re-replication, Hoechst nuclear intensity, 48 h | Potency, µM (doses to about 46.1 µM), actives largely listed as activators; further: nearly all actives have a fitted effect of over 50% in size
KB-3-1 tox = kills parental KB-3-1 adenocarcinoma cells; KB-3-1 viability, CellTiter-Glo ATP luminescence, 72 h; Potency, µM (titrated, usually from 46.1 µM), most hits filed as cytotoxic; hit rate 1.4% among 400,000; AID 1347075; further: nearly all actives have a fitted effect of over 60% in size
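Cytotoxicity in the drug-sensitive parental line KB-3-1 was scored as loss of CellTiter-Glo luminescence following 72 h incubation with compound. Values come from curve fitting of normalized concentration-response data.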
SW480 rereplic = induces DNA re-replication in SW480 colon adenocarcinoma cells. Potency, µM (series often up to 46.1 µM), usual class: activators. hit rate 1.8% among 340,000. SW480 DNA re-replication, Hoechst DNA content imaging, 48 h. AID 624297; further: nearly all actives have a fitted effect of over 55% in size
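DNA re-replication was detected as more nuclei of elevated Hoechst intensity after 48 hr exposure to compound (23 nL pinned per well of 250 cells).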
KB-V1 cytotox = kills drug-selected multidrug resistant KB-V1 cells; KB-V1 MDR cells viability, CellTiter-Glo, 72 h; Potency, µM (series often up to 46.1 µM), actives largely listed as cytotoxic; hit rate 3.4% among 400,000; AID 1347076; further: nearly all actives have a fitted effect of over 60% in size
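KB-V1 cells (P-gp-expressing MDR subline of KB-3-1) in phenol-red-free DMEM with 10% FBS were exposed to library compounds over a concentration series for 72 h at 37 degrees C. Viability read by CellTiter-Glo luminescence; concentration-effect curves fitted after normalization.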
Hits are given with their value; n = inactive; u = inconclusive; x = no result shown; ! = repeats disagree; [ ] = dose if it differs, or a comment. Unless noted, the call rests on the fitted dose curve; in most records, active means well fitted curve in the direction sought with a large enough effect; inconclusive means small, poorly fitted or top-dose-only effect, or another doubt; inactive means no such curve, though single readings can be large; an effect the other way counts as inactive or inconclusive.

SMILES	12-LOX inh	PINK1 expr mod	MCF10A rereplic	KB-3-1 tox	SW480 rereplic	KB-V1 cytotox
CC(=NCc1ccco1)c1c(O)n(C)c(=O)n(C)c1=O	n	n	n	n	n	n
C=CCc1cc(C=C2C(=O)NC(=O)NC2=O)cc(OC)c1OCc1ccc(C(=O)O)cc1	x	n	u	n	n	n
O=[N+]([O-])c1cccc2cccnc12	n	x	x	x	x	x
COC1C(OC(=O)c2ccc(C)[nH]2)C(O)C(Oc2ccc3c(O)c(NC(=O)c4ccc(O)c(CC=C(C)C)c4)c(=O)oc3c2Cl)OC1(C)C (configuration not stated)	40µM	n	u	u	n	n
CN1CCN2C(=O)N(C3CCOCC3)C[C@H]2C1	n	x	x	x	x	x
S=C=Nc1ccccn1	n	n	n	n	n	n
C=C[C@H]1CN2CC[C@H]1C[C@@H]2CNCc1ccc(SC)cc1	n	x	x	x	x	x
O=C(c1cn(Cc2ccccc2)c2ccccc12)N1CCC(C(=O)N2CCCCC2)CC1	n	x	x	x	x	x
Cn1cccc1/C=C1/C(=O)NC(=O)N(Cc2ccc(F)cc2)C1=O	u	n	n	n	n	n
CCC12CN3CC(CC)(CN(C1)C3c1ccccn1)C2=O (configuration not stated)	n	n	x	n	x	n
COCCCn1c(N)c(C(=O)Nc2ccccc2)c2nc3ccccc3nc21	n	n	u	u	20.6µM	n
COc1ccc(C2=CC(c3ccc(OC)c(OC)c3)c3c(c4ccccc4oc3=O)O2)cc1OC (configuration not stated)	n	n	2.9µM	u	13µM	n
Cc1sc2c(c1C)C(c1ccc(F)cc1)=NCC(=O)N2CC(=O)Nc1ccccc1	n	x	x	x	x	x
CC(C)n1nc(C(=O)NCC2(N3CCOCC3)CCCCC2)c2ccccc2c1=O	n	x	x	x	x	x
CCC(C)OC(=O)c1c(N)n(Cc2cccs2)c2nc3ccccc3nc12 (configuration not stated)	n	n	12µM	u	u	n
CCOC(=O)C1(c2ccccc2)CCN(CC(=O)Nc2cccc3ccccc23)CC1	u	u	u	n	21µM	3.7µM
N#Cc1cc2c(nc1SCC(=O)Nc1ccc(F)c(Cl)c1)C1CCN2CC1	n	n	x	n	x	14.6µM
NC[C@H](CS(=O)(=O)O)c1ccc(Cl)cc1	n	x	x	x	x	x
COC(=O)C[C@]1(C(=O)OC)CN(C#N)N(c2ccc(Cl)cc2)C12c1ccccc1-c1ccccc12	n	n	5.17µM	5.17µM	u	5.8µM
Cc1cccc(-n2c(/C=C/c3ccco3)nc3ccccc3c2=O)c1	25µM	x	x	x	x	x
C=CC[C@@H](CC/C=C/C=C/CC/C=C\[C@@H]1CSC([C@@H]2C[C@@H]2C)=N1)OC	x	n	0.731µM	n	1.16µM	n
Cc1cccc(CCN)c1	n	x	x	x	x	x
CC(C)CCOc1cccc(CCN)c1	n	x	x	x	x	x
O=[N+]([O-])c1oc2ccc3ccccc3c2c1CCO	u	n	5.2µM	u	u	5.8µM
CC[C@H]1CN2CC[C@H]1C[C@@H]2CNS(=O)(=O)c1ccc(OC)cc1	n	x	x	x	x	x
SMILES	12-LOX inh	PINK1 expr mod	MCF10A rereplic	KB-3-1 tox	SW480 rereplic	KB-V1 cytotox
O=C(CCn1c(=O)oc2ccccc21)N1CCN(c2ccccc2Cl)CC1	n	n	9.2µM	6.5µM	u	4.1µM
Cc1cccc(-n2c(/C=C/c3ccc([N+](=O)[O-])o3)nc3ccccc3c2=O)c1	n	n	2.3µM	10µM	6.5µM	10µM
COC(=O)C1=C(C(=O)OC)C2OC1c1cc3ccccc3cc12	n	n	u	n	13µM	n
Cn1cccc1/C=C1/C(=O)NC(=S)N(Cc2ccc(F)cc2)C1=O	10µM	n	n	u	n	u
COCCCn1c(N)c(C(=O)NCc2ccco2)c2nc3ccccc3nc21	u	n	16.4µM	n	18.4µM	n
O=c1ccc2c(O)c3ccoc3cc2o1	n	n	n	n	0.18µM	n
Cc1ccc2c(n1)N(C)[C@H](CO)CCN(C1COC1)C2	n	x	x	x	x	x
COc1ccc(OC)c(N=Cc2c(O)n(Cc3ccccc3)c(=S)[nH]c2=O)c1	n	35µM	u	n	29µM	n
C=C[C@H]1CN2CC[C@H]1C[C@@H]2CNS(=O)(=O)c1ccc2ccccc2c1	n	x	x	x	x	x
CN1/C(=C\C=C2C(=O)NC(=S)NC2=O)C(C)(C)c2ccccc21	n	35µM	n	u	n	u
CCc1cnc(N2CCC3(CC2)C(=O)Nc2cc(Oc4ccccc4)c(OC)cc23)nc1	n	x	x	x	x	x
